Data taken from PubChem BioAssay AID1159580 (chemical genetic matrix, 2015).
In all, about 5,500 compounds went through this assay and about 2,000 (36%) were called active. About 18% were inconclusive and are not listed. No stated cut-off is given here; in the data, active means normalized growth mostly below about 0.91 (no sharp cut-off); inconclusive means no clear call, values can overlap the other calls; inactive means mostly above about 0.92. The list shows a part of the results.

Test: chemical genetic growth profiling, strain panel (AID 1159580);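 further: tested at 20 µM; growth read once vehicle control cultures reached saturation at 30 °C; 1 = growth at the plate median or of vehicle wells; lower values mean less growth of the strain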
Conditions: growth OD

Measured: normalized growth

Nc1ccc(S(=O)(=O)Nc2ncccn2)cc1
inactive: S. cerevisiae deletion strains, locus YJR066W, strain TOR1, active compounds read low 0.92 | S. cerevisiae deletion strains, locus YJR075W, strain HOC1, active compounds read low 0.992 | S. cerevisiae deletion strains, locus YKL009W, strain mrt4, active compounds read low 1.01 | S. cerevisiae deletion strains, locus YKL068W, active compounds read low 0.989 | S. cerevisiae deletion strains, locus YKL085W, strain MDH1 (second series), active compounds read low 0.996 | S. cerevisiae deletion strains, locus YKL085W, strain MDH1, active compounds read low 0.996 | S. cerevisiae deletion strains, locus YKL160W, strain elf1, active compounds read low 1.01 | S. cerevisiae deletion strains, locus YKL190W, strain CNB1, active compounds read low 0.989 | S. cerevisiae deletion strains, locus YKR001C, strain vps1, active compounds read low 1 | S. cerevisiae deletion strains, locus YKR026C, strain gcn3, active compounds read low 0.966 | S. cerevisiae deletion strains, locus YKR091W, strain srl3, active compounds read low 0.978 | S. cerevisiae deletion strains, locus YLL001W, strain dnm1, active compounds read low 0.977 | S. cerevisiae deletion strains, locus YLL026W, active compounds read low 0.999 | S. cerevisiae deletion strains, locus YLL041C, strain sdh2, active compounds read low 0.997 | S. cerevisiae deletion strains, locus YLR027C, strain aat2, active compounds read low 0.983 | S. cerevisiae deletion strains, locus YLR039C, strain RIC1, active compounds read low 0.999 | S. cerevisiae deletion strains, locus YLR058C, strain SHM2, active compounds read low 0.976 | S. cerevisiae deletion strains, locus YLR102C, strain apc9, active compounds read low 0.993 | S. cerevisiae deletion strains, locus YLR113W, strain HOG1, active compounds read low 0.973 | S. cerevisiae deletion strains, locus YLR221C, strain rsa3, active compounds read low 0.968 | S. cerevisiae deletion strains, locus YLR258W, strain gsy2, active compounds read low 0.98 | S. cerevisiae deletion strains, locus YLR262C, strain YPT6 (second series), active compounds read low 0.981 | S. cerevisiae deletion strains, locus YLR262C, strain YPT6, active compounds read low 0.974 | S. cerevisiae deletion strains, locus YLR268W, strain sec22, active compounds read low 1.05 | S. cerevisiae deletion strains, locus YLR320W, strain mms22, active compounds read low 0.982 | S. cerevisiae deletion strains, locus YLR330W, strain CHS5, active compounds read low 0.994 | S. cerevisiae deletion strains, locus YLR342W, strain FKS1 (second series), active compounds read low 1.01 | S. cerevisiae deletion strains, locus YLR342W, strain FKS1, active compounds read low 0.992 | S. cerevisiae deletion strains, locus YLR357W, strain rsc2, active compounds read low 0.939 | S. cerevisiae deletion strains, locus YLR370C, strain arc18, active compounds read low 0.982 | S. cerevisiae deletion strains, locus YLR384C, strain iki3, active compounds read low 0.994 | S. cerevisiae deletion strains, locus YLR418C, strain cdc73, active compounds read low 0.997 | S. cerevisiae deletion strains, locus YML016C, strain PPZ1, active compounds read low 0.988 | S. cerevisiae deletion strains, locus YML032C, strain rad52, active compounds read low 1.01 | S. cerevisiae deletion strains, locus YML120C, strain ndi1, active compounds read low 0.969 | S. cerevisiae deletion strains, locus YML124C, strain tub3, active compounds read low 1 | S. cerevisiae deletion strains, locus YMR058W, strain fet3, active compounds read low 1.01 | S. cerevisiae deletion strains, locus YMR078C, strain ctf18, active compounds read low 0.985 | S. cerevisiae deletion strains, locus YMR125W, strain sto1, active compounds read low 0.955 | S. cerevisiae deletion strains, locus YMR129W, active compounds read low 0.983 | S. cerevisiae deletion strains, locus YMR205C, strain PFK2, active compounds read low 0.985 | S. cerevisiae deletion strains, locus YMR223W, strain ubp8, active compounds read low 0.976 | S. cerevisiae deletion strains, locus YMR231W, strain pep5, active compounds read low 0.979 | S. cerevisiae deletion strains, locus YMR307W, strain GAS1, active compounds read low 1 | S. cerevisiae deletion strains, locus YNL067W, strain RPL9B, active compounds read low 0.99 | S. cerevisiae deletion strains, locus YNL071W, strain lat1, active compounds read low 0.969 | S. cerevisiae deletion strains, locus YNL153C, strain GIM3, active compounds read low 0.987 | S. cerevisiae deletion strains, locus YNL183C, strain NPR1, active compounds read low 0.942 | S. cerevisiae deletion strains, locus YNL209W, strain ssb2, active compounds read low 0.967 | S. cerevisiae deletion strains, locus YNL233W, strain BNI4, active compounds read low 0.994 | S. cerevisiae deletion strains, locus YNL248C, strain rpa49, active compounds read low 0.974 | S. cerevisiae deletion strains, locus YNL250W, strain rad50, active compounds read low 1 | S. cerevisiae deletion strains, locus YNL271C, strain bni1, active compounds read low 0.998 | S. cerevisiae deletion strains, locus YNL298W, strain CLA4, active compounds read low 1 | S. cerevisiae deletion strains, locus YNL307C, strain MCK1, active compounds read low 1 | S. cerevisiae deletion strains, locus YNL322C, strain KRE1 (second series), active compounds read low 0.959 | S. cerevisiae deletion strains, locus YNR049C, strain mso1, active compounds read low 0.98 | S. cerevisiae deletion strains, locus YNR052C, strain pop2, active compounds read low 0.995 | S. cerevisiae deletion strains, locus YOL006C, strain TOP1, active compounds read low 0.968 | S. cerevisiae deletion strains, locus YOL012C, strain htz1 1.31 | S. cerevisiae deletion strains, locus YOL147C, strain pex11, active compounds read low 1 | S. cerevisiae deletion strains, locus YOR001W, strain rrp6, active compounds read low 0.948 | S. cerevisiae deletion strains, locus YOR061W, strain CKA2, active compounds read low 0.968 | S. cerevisiae deletion strains, locus YOR069W, strain VPS5, active compounds read low 1 | S. cerevisiae deletion strains, locus YOR070C, strain gyp1, active compounds read low 0.991 | S. cerevisiae deletion strains, locus YOR080W, strain dia2, active compounds read low 0.972 | S. cerevisiae deletion strains, locus YOR083W, strain WHI5, active compounds read low 0.964 | S. cerevisiae deletion strains, locus YOR106W, strain vam3, active compounds read low 0.981 | S. cerevisiae deletion strains, locus YOR136W, strain idh2, active compounds read low 0.983 | S. cerevisiae deletion strains, locus YOR144C, strain elg1, active compounds read low 0.996 | S. cerevisiae deletion strains, locus YOR184W, strain ser1, active compounds read low 0.994 | S. cerevisiae deletion strains, locus YOR231W, strain MKK1, active compounds read low 0.978 | S. cerevisiae deletion strains, locus YOR265W, strain rbl2, active compounds read low 1.02 | S. cerevisiae deletion strains, locus YOR270C, strain vph1, active compounds read low 0.919 | S. cerevisiae deletion strains, locus YOR290C, strain snf2, active compounds read low 0.974 | S. cerevisiae deletion strains, locus YOR316C, strain cot1, active compounds read low 0.984 | S. cerevisiae deletion strains, locus YPL051W, strain arl3, active compounds read low 1.01 | S. cerevisiae deletion strains, locus YPL055C, strain LGE1, active compounds read low 0.939 | S. cerevisiae deletion strains, locus YPL078C, strain atp4, active compounds read low 0.992 | S. cerevisiae deletion strains, locus YPL106C, strain sse1, active compounds read low 0.983 | S. cerevisiae deletion strains, locus YPL240C, strain hsp82, active compounds read low 0.99 | S. cerevisiae deletion strains, locus YPL241C, strain CIN2, active compounds read low 0.996 | S. cerevisiae deletion strains, locus YPL256C, strain CLN2, active compounds read low 0.968 | S. cerevisiae deletion strains, locus YPR119W, strain clb2, active compounds read low 0.983 | S. cerevisiae deletion strains, locus YPR141C, strain kar3, active compounds read low 0.983 | S. cerevisiae deletion strains, locus YPR163C, strain tif3, active compounds read low 1 | S. cerevisiae deletion strains, locus YPR167C, strain met16, active compounds read low 0.989 | S. cerevisiae deletion strains, strain wtn01, active compounds read low 1.01 | S. cerevisiae strains, strain wild type, active compounds read low 0.988
